Values joined by “and” are separate entries in the source; they are usually repeats but may differ in a detail not shown here. Equal values may be shown once. In all, about 5,500 compounds went through this assay and about 2,000 (36%) were called active. Roughly 18% stayed inconclusive and do not appear here. No stated cut-off is given here; in the data, active means normalized growth mostly below about 0.91 (no sharp cut-off); inconclusive means no clear call, values can overlap the other calls; inactive means mostly above about 0.92. The list shows a part of the results.
Experiment: chemical genetic growth profiling, strain panel (AID 1159580);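 further: tested at 20 µM; growth read once vehicle control cultures reached saturation at 30 °C; 1 = growth at the plate median or of vehicle wells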
Details: S. cerevisiae deletion strains, growth OD

Measured: normalized growth

C=C[C@@]1(C)CC(=O)[C@@]2(O)[C@](C)(O1)[C@@H](OC(C)=O)[C@@H](O)C1C(C)(C)CC[C@H](O)[C@@]12C (stereo partly specified)
inactive: locus YAL013W, strain DEP1, stronger effect = lower value 0.984 | locus YAL021C, strain ccr4, stronger effect = lower value 0.951 | locus YAL026C, strain drs2, stronger effect = lower value 0.978 | locus YAL030W, strain snc1, stronger effect = lower value 0.973 | locus YBL061C, strain skt5, stronger effect = lower value 0.984 | locus YBR009C, strain hhf1, stronger effect = lower value 1 | locus YBR021W, strain FUR4, stronger effect = lower value 1.01 | locus YBR023C, strain chs3, stronger effect = lower value 0.978 | locus YBR171W, strain sec66, stronger effect = lower value 0.992 | locus YBR229C, strain ROT2, stronger effect = lower value 0.947 | locus YBR231C, strain swc5, stronger effect = lower value 1.01 | locus YBR279W, strain paf1, stronger effect = lower value 0.974 | locus YCL011C, strain gbp2, stronger effect = lower value 0.954 | locus YCL016C, strain dcc1, stronger effect = lower value 0.956 | locus YCL029C, strain bik1, stronger effect = lower value 0.977 | locus YCL069W, strain vba3, stronger effect = lower value 0.983 | locus YCR088W, strain abp1, stronger effect = lower value 0.996 | locus YDL005C, strain med2, stronger effect = lower value 0.983 | locus YDL035C, strain GPR1, stronger effect = lower value 0.96 | locus YDL040C, strain nat1, stronger effect = lower value 0.986 | locus YDL074C, strain BRE1, stronger effect = lower value 0.999 | locus YDL101C, strain DUN1, stronger effect = lower value 0.988 | locus YDL134C, strain PPH21, stronger effect = lower value 0.981 | locus YDL185W, strain tfp1, stronger effect = lower value 0.986 | locus YDL192W, strain arf1, stronger effect = lower value 0.976 | locus YDR001C, strain nth1, stronger effect = lower value 0.976 | locus YDR069C, strain doa4, stronger effect = lower value 0.975 | locus YDR101C, strain arx1, stronger effect = lower value 0.986 | locus YDR137W, strain rgp1, stronger effect = lower value 0.989 | locus YDR150W, strain NUM1, stronger effect = lower value 0.972 | locus YDR159W, strain sac3, stronger effect = lower value 1.02 | locus YDR162C, strain NBP2, stronger effect = lower value 0.969 | locus YDR195W, strain ref2 1.02 | locus YDR297W, strain sur2, stronger effect = lower value 0.977 | locus YDR318W, strain mcm21, stronger effect = lower value 0.986 | locus YDR334W, strain swr1, stronger effect = lower value 0.972 | locus YDR335W, strain msn5, stronger effect = lower value 0.988 | locus YDR388W, stronger effect = lower value 0.988 | locus YDR392W, strain spt3, stronger effect = lower value 0.905 | locus YDR502C, strain sam2, stronger effect = lower value 0.965 | locus YEL003W, strain gim4, stronger effect = lower value 0.994 | locus YEL037C, strain rad23, stronger effect = lower value 0.997 | locus YEL061C, strain CIN8 (second series), stronger effect = lower value 0.992 | locus YEL061C, strain CIN8, stronger effect = lower value 0.983 | locus YER015W, strain faa2, stronger effect = lower value 0.993 | locus YER016W, strain bim1, stronger effect = lower value 0.963 | locus YER110C, stronger effect = lower value 0.976 | locus YER111C, strain swi4, stronger effect = lower value 1.01 | locus YER155C, strain BEM2 (second series), stronger effect = lower value 0.999 | locus YER155C, strain BEM2, stronger effect = lower value 1.01 | locus YER167W, strain BCK2, stronger effect = lower value 0.964 | locus YFR010W, strain ubp6, stronger effect = lower value 0.998 | locus YGL078C, strain dbp3, stronger effect = lower value 0.985 | locus YGL086W, strain mad1, stronger effect = lower value 0.984 | locus YGL167C, strain pmr1, stronger effect = lower value 0.99 | locus YGL173C, strain kem1, stronger effect = lower value 0.987 | locus YGL227W, strain vid30, stronger effect = lower value 0.985 | locus YGL240W, strain doc1, stronger effect = lower value 0.98 | locus YGL248W, strain PDE1, stronger effect = lower value 0.982 | locus YGL253W, strain hxk2, stronger effect = lower value 0.948 | locus YGR078C, strain PAC10, stronger effect = lower value 1.01 | locus YGR135W, strain pre9, stronger effect = lower value 0.985 | locus YGR229C, strain SMI1, stronger effect = lower value 0.998 | locus YGR252W, strain gcn5, stronger effect = lower value 1 | locus YHR013C, strain ard1, stronger effect = lower value 0.948 | locus YHR027C, strain rpn1, stronger effect = lower value 0.982 | locus YHR030C, strain SLT2, stronger effect = lower value 0.987 and 0.975 | locus YHR079C, strain IRE1 (second series), stronger effect = lower value 0.994 | locus YHR079C, strain IRE1, stronger effect = lower value 0.978 | locus YHR094C, strain hxt1, stronger effect = lower value 0.987 | locus YHR129C, strain ARP1, stronger effect = lower value 0.996 | locus YHR142W, strain chs7, stronger effect = lower value 0.955 | locus YHR200W, strain rpn10, stronger effect = lower value 0.989 | locus YIL066C, strain RNR3, stronger effect = lower value 0.979 | locus YIL073C, strain SPO22, stronger effect = lower value 0.945 | locus YIL125W, strain kgd1, stronger effect = lower value 0.983 | locus YIR030C, strain dcg1, stronger effect = lower value 0.979 | locus YJL092W, strain hpr5, stronger effect = lower value 0.974 | locus YJL095W, strain BCK1 (second series), stronger effect = lower value 0.978 | locus YJL095W, strain BCK1, stronger effect = lower value 1 and 0.973 | locus YJL115W, strain asf1, stronger effect = lower value 0.964 | locus YJL129C, strain trk1, stronger effect = lower value 0.954 | locus YJL134W, strain LCB3, stronger effect = lower value 0.984 | locus YJL154C, strain vps35, stronger effect = lower value 0.982 | locus YJL164C, strain tpk1, stronger effect = lower value 0.995 | locus YJL166W, strain qcr8, stronger effect = lower value 0.992 | locus YJL168C, strain set2, stronger effect = lower value 0.992 | locus YJL187C, strain SWE1 (second series), stronger effect = lower value 0.991 | locus YJL187C, strain SWE1, stronger effect = lower value 0.984 | locus YJR043C, strain POL32, stronger effect = lower value 1.01 | locus YJR066W, strain TOR1, stronger effect = lower value 0.927

From PubChem BioAssay AID1159580 (chemical genetic matrix, 2015)
